In all, about 100,000 compounds went through this assay and about 4,200 (4.2%) were called active. What follows is part of a selection rich in actives, with near analogues and random picks from the rest. Unmarked numbers belong to inactive results.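 How the source made its calls: active means single-dose well whose peak fluorescence ratio is a statistical outlier from its plate by either plate-standardised score or position-corrected B-score; inactive means the rest.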

Sequence of Voltage-dependent T-type calcium channel subunit alpha-1H (Homo sapiens) (O95180 whole entry, looked up): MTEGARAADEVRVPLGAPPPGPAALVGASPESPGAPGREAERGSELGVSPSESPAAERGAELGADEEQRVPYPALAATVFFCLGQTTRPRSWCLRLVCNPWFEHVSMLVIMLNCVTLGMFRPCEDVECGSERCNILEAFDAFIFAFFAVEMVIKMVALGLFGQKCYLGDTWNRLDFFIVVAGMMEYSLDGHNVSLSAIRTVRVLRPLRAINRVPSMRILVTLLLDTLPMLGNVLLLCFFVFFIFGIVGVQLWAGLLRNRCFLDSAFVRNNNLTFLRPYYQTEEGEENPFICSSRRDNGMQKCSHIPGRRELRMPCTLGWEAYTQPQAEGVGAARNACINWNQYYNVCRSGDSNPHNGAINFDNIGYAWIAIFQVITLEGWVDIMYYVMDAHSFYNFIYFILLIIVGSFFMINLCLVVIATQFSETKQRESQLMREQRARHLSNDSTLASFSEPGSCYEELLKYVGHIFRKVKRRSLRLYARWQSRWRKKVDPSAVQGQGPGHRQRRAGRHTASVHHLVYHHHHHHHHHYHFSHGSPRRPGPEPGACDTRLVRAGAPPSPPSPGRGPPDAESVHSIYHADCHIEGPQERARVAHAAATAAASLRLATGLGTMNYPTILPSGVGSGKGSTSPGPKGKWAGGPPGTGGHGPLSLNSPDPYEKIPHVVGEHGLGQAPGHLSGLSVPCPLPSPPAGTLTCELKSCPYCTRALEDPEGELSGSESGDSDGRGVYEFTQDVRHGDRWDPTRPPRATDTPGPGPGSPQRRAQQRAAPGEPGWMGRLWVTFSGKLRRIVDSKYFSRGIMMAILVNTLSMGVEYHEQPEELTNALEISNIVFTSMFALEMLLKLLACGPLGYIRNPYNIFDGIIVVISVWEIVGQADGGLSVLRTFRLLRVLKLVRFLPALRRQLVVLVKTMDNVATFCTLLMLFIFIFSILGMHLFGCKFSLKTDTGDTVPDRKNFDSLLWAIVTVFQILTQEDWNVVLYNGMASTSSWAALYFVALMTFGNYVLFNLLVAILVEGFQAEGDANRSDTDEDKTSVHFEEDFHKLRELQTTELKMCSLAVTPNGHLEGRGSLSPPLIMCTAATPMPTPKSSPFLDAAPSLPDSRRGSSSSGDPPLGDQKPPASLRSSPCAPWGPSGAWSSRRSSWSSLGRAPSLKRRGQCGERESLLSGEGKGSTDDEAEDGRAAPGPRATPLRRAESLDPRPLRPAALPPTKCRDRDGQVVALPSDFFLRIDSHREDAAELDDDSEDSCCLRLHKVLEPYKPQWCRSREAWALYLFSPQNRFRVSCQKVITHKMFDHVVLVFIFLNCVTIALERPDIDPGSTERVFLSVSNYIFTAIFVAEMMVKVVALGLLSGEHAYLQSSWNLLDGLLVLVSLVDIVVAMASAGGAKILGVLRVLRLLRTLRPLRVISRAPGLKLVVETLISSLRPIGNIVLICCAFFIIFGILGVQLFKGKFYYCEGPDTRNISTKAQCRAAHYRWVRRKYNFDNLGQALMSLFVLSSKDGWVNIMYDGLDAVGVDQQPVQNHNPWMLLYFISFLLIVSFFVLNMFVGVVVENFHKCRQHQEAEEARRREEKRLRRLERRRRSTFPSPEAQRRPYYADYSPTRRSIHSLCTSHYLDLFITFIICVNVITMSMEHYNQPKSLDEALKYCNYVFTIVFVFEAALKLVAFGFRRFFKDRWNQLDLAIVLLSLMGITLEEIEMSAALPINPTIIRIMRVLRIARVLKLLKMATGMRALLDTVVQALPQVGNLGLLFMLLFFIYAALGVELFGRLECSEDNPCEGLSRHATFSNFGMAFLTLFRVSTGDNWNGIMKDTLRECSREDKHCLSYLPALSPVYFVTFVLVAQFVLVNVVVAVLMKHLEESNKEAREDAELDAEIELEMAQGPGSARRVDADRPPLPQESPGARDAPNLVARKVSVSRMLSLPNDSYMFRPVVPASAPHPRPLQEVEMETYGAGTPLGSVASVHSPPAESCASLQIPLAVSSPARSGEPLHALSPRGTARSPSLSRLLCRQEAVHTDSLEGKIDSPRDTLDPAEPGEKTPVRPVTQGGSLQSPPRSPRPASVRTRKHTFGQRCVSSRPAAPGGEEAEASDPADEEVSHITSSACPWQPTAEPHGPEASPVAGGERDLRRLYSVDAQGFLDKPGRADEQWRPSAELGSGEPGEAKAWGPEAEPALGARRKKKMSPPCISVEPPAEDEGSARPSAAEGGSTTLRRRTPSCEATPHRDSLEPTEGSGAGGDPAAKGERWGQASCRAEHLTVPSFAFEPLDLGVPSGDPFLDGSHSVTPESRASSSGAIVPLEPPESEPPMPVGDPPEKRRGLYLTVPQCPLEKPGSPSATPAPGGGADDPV

The experiment addresses Voltage-dependent T-type calcium channel subunit alpha-1H (Homo sapiens) (UniProt O95180). The experiment is described as follows: Cav3.2 calcium influx blockers – cell-based, Fluo-4 calcium fluorescence, FDSS, MLSMR library, primary screen (AID 449739). To be noted: Cav3.2-expressing cells, at 10 µM, hits give low values.
Take `Cc1cccc(C)c1NC(=O)CSc1nnc(-c2ccccc2)n1Cc1ccc2c(c1)OCO2`: the B-score is -6.18 (active).
Next, `CCOC(=O)c1cccc(NC(=O)c2ccc(F)cc2F)c1`: 0.631; `CC(=O)n1cc([C@@H]2C=C(C(=O)N3CCN(Cc4ccc5c(c4)OCO5)CC3)O[C@H](OCc3ccc(CO)cc3)C2)c2ccccc21`: -1.49; `COc1ccccc1C1/C(=C(/O)c2ccc(OC(C)C)cc2)C(=O)C(=O)N1c1cc(C)on1` (stereo unspecified): -0.532.
For `COc1ccccc1N1CCN(CCCCOc2ccc(F)cc2)CC1` the value was -5.88 (active); for `Cc1cc(/C=C2/SC(=O)N(CC(=O)OC(C)C)C2=O)c(C)n1C`, 0.168; for `Cc1cc(C)cc(NC(=O)CSCc2cnn(-c3ccccc3)c2-n2cccc2)c1`, -2.22.
For `Cc1nn2c(c1-c1ccccc1)N=C(c1ccco1)CC2c1ccccc1` (stereo unspecified) the value was -4.41 (active); for `CC(C)(CCl)C(=O)Nc1ccc(Sc2ccc(F)cc2)cc1`, -7.91 (active).
For `Cc1nn(CC(=O)Nc2nc3ccccc3s2)c(C)c1[N+](=O)[O-]`, the B-score is -1.65.
Consider `O=S(=O)(NN=C1CCCCCCC1)c1ccc(Br)cc1`, for which the B-score is -1.71.
In the case of `COc1ccc(NCc2nnc(SCc3ccccc3)n2-c2ccc(OC)cc2)cc1`, the B-score is -3.07.
For `COCOc1cc(O)c(C(=O)/C=C/c2ccc(OCOC)c(OCOC)c2)c(OCOC)c1` the value was 0.785; for `CCCCOc1ccc(C(=O)NCc2ccco2)cc1`, -0.276; for `FC(F)(F)c1cccc(NC(=S)Nc2cccc(Cl)c2)c1`, -7.17 (active).
For `CC(C)C(=O)N1CCC2(CC1)Oc1ccc(F)cc1C(=O)C21CC(c2ccccc2)=NO1` (stereo unspecified) the value was -0.517; for `O=C(NC1CC1)C1=C[C@H](c2c[nH]c3ccccc23)C[C@H](OCc2ccc(CO)cc2)O1`, -0.0426; for `C#CCNC(=O)C1=C[C@@H](c2ccccc2)[C@H](CCCO)[C@@H](OCC)O1`, 1.09.
For `Cc1cccc(N(CC(=O)N2CCOCC2)S(C)(=O)=O)c1` the value was 0.326; for `COc1ccc2cc1Oc1ccc(cc1)C[C@H]1c3cc(c(OC)cc3CCN1C)Oc1c(O)c(OC)cc3c1[C@H](C2)N(C)CC3`, 1.81.
With `C#CCCOC(=O)N1C2=NC(C(=O)OC)=C(C(=O)OC)[C@@H]3N(C)c4ccc(OC)cc4[C@]23C[C@H]1C(=O)OC`, the B-score is 0.061.
For the compound `CC(=O)c1ccc(Cc2ncc(C(F)(F)F)cc2Cl)s1`, the B-score is -0.288.
Next, `CC(C)CNC(=O)CC(c1ccccc1)c1c(O)ccc2ccccc12` (stereo unspecified): -6.12 (active); `CC(C)(C)n1nc(Cc2cccc3ccccc23)c(C#N)c1N`: -1.32; `CCN(CC)CCC(c1cc(OC)c(OC)c(OC)c1)c1c(OC)cc(OC)c2c(-c3ccccc3)cc(=O)oc12` (stereo unspecified): -1.5.
For `COc1ccccc1C1=CC(=O)CCC1` the value was 1.41; for `Cc1cccc(S(=O)(=O)CC(=O)Nc2nc(-c3ccccc3)cs2)c1`, -8.29 (active).
For `O=C(CCCOc1ccccc1)NCc1ccco1` the value was -0.629; for `CCO[C@H]1OC(C(=O)Nc2ccccc2)=C[C@@H](C2CC2)[C@@H]1CCCO`, 0.964.
Consider `CC1=NN(Cc2ccccc2)C(=O)/C1=C/c1ccc(N(C)C)cc1`, for which the B-score was -2.13.
Next, `CCN(CC)S(=O)(=O)c1cccc(C(=O)Nc2ccccc2)c1`: 0.194.
`Cc1ccc(S(=O)(=O)N(CC(=O)N2CCc3ccccc3C2)c2cccc(Cl)c2)cc1`: the B-score is -5.57 (active).
For `CCOC(=O)C1Nc2ccc(C(F)(F)F)cc2C2C=CCC12` (stereo unspecified) the value was -0.137.
Next, `COc1ccc(NC(=O)CCN2CCCC2)c(OC)c1`: 0.0598; `COc1ccc(SCc2noc(C(=O)NCC3CCCO3)c2C(=O)O)cc1` (stereo unspecified): 1.72; `Cc1cc(C)cc(N(CC(=O)N2CC=C(c3ccccc3)CC2)S(=O)(=O)c2c(C)noc2C)c1`: -4.03 (active).
For `FC(F)(F)c1nc2ccccc2nc1N/N=C/c1ccc(Cl)cc1` the value was -0.00807; for `CCNC(=O)c1c(O)c2cccc3c2n(c1=O)CC3`, -0.155; for `CC(C)=CCC/C(C)=C/C(=O)O`, 0.444.
Take `O=C(c1ccccc1Oc1ccccc1)N1CCN(c2ccc(F)cc2)CC1`: the B-score was -4.99 (active).
As for `CC(C)=CC(=O)Nc1nnc(-c2ccc(F)cc2)s1`, the B-score was 0.294.
Next, `CC(C)NC(=O)CSc1ccccc1C(=O)NCc1ccc2c(c1)OCO2`: 0.374; `N/C(=N\OC(=O)Nc1ccc(Cl)c(Cl)c1)c1ncc(C(F)(F)F)cc1Cl`: -0.00792.
For `Cc1ccnc(N2CCN(C(=O)CSc3nc4ccccc4nc3N3CCCCC3)CC2)c1` the value was -7.43 (active); for `COc1ccc(C(=O)Nc2nc(-c3ccc(OC)cc3)c(-c3ccc([N+](=O)[O-])cc3)s2)cc1`, -2.13; for `CC(C)C(=O)Nc1cccc(NC(=S)NC(=O)C(c2ccccc2)c2ccccc2)c1`, -5.49 (active).
For `C/C=C(\C)C(=O)NCCN1C2=NC[C@H](Cc3ccc(O)cc3)N2C[C@@H]1Cc1ccc(OC)cc1` the value was -0.0234.
Turning to `CCS(=O)(=O)c1ccc2oc(SCC(=O)N3c4ccccc4CC3C)nc2c1` (stereo unspecified), the B-score was 0.393.
Next, `O=c1c2ccccc2c(-c2ccc(Br)cc2)nn1Cc1ccccc1`: 0.372.
For `O=C(Nc1ccc(Cl)c(Cl)c1)N1CC=C(c2ccccc2)CC1` the value was -6.72 (active); for `CCOC(=O)C1CCCN(C(=O)CN(c2ccc(OC)cc2)S(=O)(=O)c2c(C)noc2C)C1` (stereo unspecified), 0.012.
For `COc1ccccc1NC(=O)CSc1nnc(-c2ccoc2C)n1CCc1ccccc1` the value was -2.79; for `Cc1occc1C(=O)NNC(=S)NCC(C)C`, -0.334; for `COc1ccc(CNC(=O)C2(CC3CC(c4ccccc4)=NO3)CCN(C(=O)c3cccc(O)c3)CC2)cc1` (stereo unspecified), -0.683.
As for `CC(C)c1ccc(N2CCN(C(=O)c3ccccc3NC(=O)/C=C(\C(=O)O)c3ccccc3)CC2)cc1`, the B-score was -0.303.
Next, `Cn1cnc([N+](=O)[O-])c1Sc1ccccc1`: 0.333.

The record behind these values is PubChem BioAssay AID449739 (Vanderbilt High Throughput Screening Facility, 2010).
